# Laboratory results published in PubChem BioAssay (NCATS).
# Several values for one entry are separate records, joined by “and”; a condition that tells them apart may be missing. Equal values may be shown once. Records with an inconclusive call do not appear. Unmarked numbers belong to inactive results. Activity calls are given as the source filed them. Unless noted, the call rests on the fitted dose curve; in most records, active means well fitted curve in the direction sought with a large enough effect; inconclusive means small, poorly fitted or top-dose-only effect, or another doubt; inactive means no such curve, though single readings can be large; an effect the other way counts as inactive or inconclusive.
# Test: qHTS for Activators of Parkin Expression: LOPAC Validation Assay (NLuc Reporter) (AID 720572)
# Details: Parkin promoter NanoLuc reporter cells, luminescence, percent of positive control, DMSO as zero; series mostly up to 46.1 µM
# Outline: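 NLuc signal, read 10 min after reagent and following a prior FLuc read, is normalized to DMSO (0) and positive controls (100%). Cells: neuronal Parkin-promoter coincidence reporter line; compounds tested 7-point, 24 h, 37 C, 5% CO2.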
row,Structure (SMILES),outcome
1,O=c1[nH]oc2c1CCNC2,inactive
2,CN1C(=O)CCS(=O)(=O)C1c1ccc(Cl)cc1 (stereo not drawn),inactive
3,CC(C)(C)NCC(O)c1ccccc1Cl (stereo not drawn),inactive
4,Cc1ncsc1CCCl,inactive
5,O=C(O)CCCc1ccc(N(CCCl)CCCl)cc1,inactive
6,CCCCC/C=C\C/C=C\C/C=C\C/C=C\CCCC(=O)NCC(=O)O,inactive
7,CC(C)N(CCC(C(N)=O)(c1ccccc1)c1ccccn1)C(C)C (stereo not drawn),inactive
8,COc1ccc2c(c1OC)C(=O)O[C@H]2[C@@H]1c2cc3c(cc2CCN1C)OCO3,inactive
9,CC(NC(C)(C)C)C(=O)c1cccc(Cl)c1 (stereo not drawn),inactive
10,CCC1(c2ccc(N)cc2)CCC(=O)NC1=O (stereo not drawn),inactive
11,O=C(CCCN1CCC2(CC1)C(=O)NCN2c1ccccc1)c1ccc(F)cc1,inactive
12,C=C(C)[C@H]1CN[C@H](C(=O)O)[C@H]1CC(=O)O,inactive

# Test: qHTS for Activators of Parkin Expression: LOPAC Validation Assay (FLuc Reporter) (AID 720573)
# Details: Cell line, PRKN promoter firefly luciferase reporter, vehicle wells = 0, positive control = 100%; series mostly up to 46.1 µM
# Outline: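 Neuronal cell line stably carrying FLuc/NLuc coincidence reporter under Parkin promoter; cells plated 24 h, then compounds added in 7-point dose response for 24 h at 37 C. FLuc luminescence read; normalized to DMSO and positive control (100%).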
row,Structure (SMILES),outcome
1,O=c1[nH]oc2c1CCNC2,inactive
2,CN1C(=O)CCS(=O)(=O)C1c1ccc(Cl)cc1 (stereo not drawn),inactive
3,CC(C)(C)NCC(O)c1ccccc1Cl (stereo not drawn),inactive
4,Cc1ncsc1CCCl,inactive
5,O=C(O)CCCc1ccc(N(CCCl)CCCl)cc1,inactive
6,CCCCC/C=C\C/C=C\C/C=C\C/C=C\CCCC(=O)NCC(=O)O,inactive
7,CC(C)N(CCC(C(N)=O)(c1ccccc1)c1ccccn1)C(C)C (stereo not drawn),inactive
8,COc1ccc2c(c1OC)C(=O)O[C@H]2[C@@H]1c2cc3c(cc2CCN1C)OCO3,inactive
9,CC(NC(C)(C)C)C(=O)c1cccc(Cl)c1 (stereo not drawn),inactive
10,CCC1(c2ccc(N)cc2)CCC(=O)NC1=O (stereo not drawn),inactive
11,O=C(CCCN1CCC2(CC1)C(=O)NCN2c1ccccc1)c1ccc(F)cc1,inactive
12,C=C(C)[C@H]1CN[C@H](C(=O)O)[C@H]1CC(=O)O,inactive

# Test: qHTS assay for small molecule agonists of the antioxidant response element (ARE) signaling pathway measured by Nrf2-dependant transcriptional activity (AID 720636; active means well fitted curve in the direction sought with a large enough effect in the repeat runs; an effect the other way counts as inactive or inconclusive; further: % of control where 0% means no effect)
# Details: ARE-luc HepG2, Nrf2 luciferase reporter, 16 h; series mostly up to 92.4 µM
# Outline: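 Nrf2-dependent transcription read as ONE-Glo luciferase signal from ARE-luc HepG2 reporter cells after 16 hr compound treatment at 37 C, 5% CO2, in assay medium with 1% dialyzed FBS.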
row,Structure (SMILES),outcome
1,C[C@]12CCC(=O)C=C1CC[C@@H]1[C@@H]2CC[C@@]2(C)[C@H]1CC[C@]2(C)O,inactive
2,O=C(O)CCCc1ccc(N(CCCl)CCCl)cc1,inactive
3,C[C@]12CCC(=O)C=C1CC[C@@H]1[C@@H]2CC[C@]2(C)C(=O)CC[C@@H]12,inactive
4,Nc1ccccc1C(=O)O,inactive
5,Oc1ccc(Cl)cc1,inactive
6,COP(=S)(OC)SCN1C(=O)c2ccccc2C1=O,inactive
7,CC1(C)C(C=C(Cl)Cl)C1C(=O)OC(C#N)c1cccc(Oc2ccccc2)c1 (stereo not drawn),inactive

# Test: qHTS assay for small molecule antagonists of the retinoid-related orphan receptor gamma (ROR-gamma) signaling pathway - cell viability counter screen (AID 720652; active means well fitted curve in the direction sought with a large enough effect in the repeat runs; an effect the other way counts as inactive or inconclusive;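 further: CHO reporter cells with doxycycline-induced ROR-gamma expression; compound exposure lasted 16 hr before ATP read; on the % scale 0 is the no-effect control and ±100 the full control effect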)
# Details: RORgamma reporter cell line viability counter screen; series mostly up to 92.2 µM
# Outline: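 CHO RORE-LUC/TET-ROR line, 1,000 cells/well, 37 C 5% CO2 5 hr; cpd or DMSO + doxycycline induction, 16 hr. CellTiter-Glo, 30 min RT, luminescence = ATP content.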
row,Structure (SMILES),outcome
1,C[C@]12CCC(=O)C=C1CC[C@@H]1[C@@H]2CC[C@@]2(C)[C@H]1CC[C@]2(C)O,inactive
2,C[C@]12CCC(=O)C=C1CC[C@@H]1[C@@H]2CC[C@]2(C)C(=O)CC[C@@H]12,inactive
3,Nc1ccccc1C(=O)O,inactive
4,Oc1ccc(Cl)cc1,inactive

# Test: qHTS assay for small molecule agonists of the antioxidant response element (ARE) signaling pathway measured by Nrf2-dependant transcriptional activity - cell viability counter screen (AID 720653; active means well fitted curve in the direction sought with a large enough effect in the repeat runs; an effect the other way counts as inactive or inconclusive; further: on the % scale 0 is the no-effect control and ±100 the full control effect)
# Details: ARE-bla HepG2 viability, CellTiter-Glo ATP luminescence, 16 h; stronger effect = lower value
# Outline: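 ARE-bla HepG2 cells treated with compounds for 16 h at 37C; this counter screen measures viability as intracellular ATP by CellTiter-Glo luminescence after 30 min at room temperature.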
row,Structure (SMILES),max response
1,C[C@]12CCC(=O)C=C1CC[C@@H]1[C@@H]2CC[C@@]2(C)[C@H]1CC[C@]2(C)O,11%
2,O=C(O)CCCc1ccc(N(CCCl)CCCl)cc1,-0.747% and 2.01%
3,C[C@]12CCC(=O)C=C1CC[C@@H]1[C@@H]2CC[C@]2(C)C(=O)CC[C@@H]12,3.62% and -13.2%
4,Nc1ccccc1C(=O)O,1.19%
5,Oc1ccc(Cl)cc1,-5.13%
6,O=C1c2ccccc2C(=O)c2ccccc21,-5.47%
7,COP(=S)(OC)SCN1C(=O)c2ccccc2C1=O,3.01%
8,CC1(C)C(C=C(Cl)Cl)C1C(=O)OC(C#N)c1cccc(Oc2ccccc2)c1 (stereo not drawn),-2.42%
